Source: PubChem BioAssay (NCATS)
Records with an inconclusive call do not appear. Entries that show only a call come without a potency. Active and inactive are the calls of the source. Calls follow the shape of the dose curve; as a rule, active = well fitted inhibition curve with a large enough effect; inconclusive = small, poorly fitted or top-dose-only effect; inactive = no such curve, though single readings can be large or run the other way.

Biological target: Cytochrome P450 3A4 (Homo sapiens) (UniProt P08684)
Experiment: qHTS Assay for Inhibitors and Substrates of Cytochrome P450 3A4 (AID 884); also: nearly all actives have a fitted effect of over 50% in size
Settings: recombinant CYP3A4, Luciferin-PPXE luminescence; series mostly up to 57.1 µM
Protocol: NIH Molecular Libraries Screening Centers Network [MLSCN]
NIH Chemical Genomics Center [NCGC]
The P450 gene superfamily is involved in the metabolism and clearance of xenobiotics. This assay used human CYP3A4 to measure the dealkylation of luciferin-6' phenylpiperazinylyl (Luciferin-PPXE; […]) to luciferin. The luciferin is then measured by luminescence after the addition of a luciferase detection reagent. Luciferin-PPXE concentration in the assay was equal to its KM for CYP3A4. Inhibitors and some substrates limit the production of luciferin, and decrease measured luminescence.
NCGC Assay Protocol Summary:
Two uL of enzyme and substrate mix (final concentrations: 20nM CYP3A4, 25uM Luciferin-PPXE, 200mM KPO4) were dispensed into a white, solid bottom 1536-well microtiter plate. 23nL of compound was transferred by a pin tool. The plate was incubated at RT for 10 min. Two uL of an NADPH regeneration solution (Promega supplied reagent) was dispensed and the reaction was allowed to continue for 60 min at RT. Then the reaction was stopped by reconstituted luciferin detection buffer. After another 20 min of incubation the plate was read on the ViewLux (Perkin Elmer) at 60 sec exposure and 2x2 binning. This protocol was carried out with Promega-Glo reagents and further information can be found at http://www.promega.com/tbs/tb325/tb325.pdf. Data were normalized to the to AC100 inhibition (57 uM ketoconazole).
Keywords: P450, CYP3A4, Luciferase, MLSMR, MLSCN, NIH Roadmap, qHTS, NCGC
Potency is read from the fitted curve at half-maximal effect.

Sequence of Cytochrome P450 3A4 (Homo sapiens) (P08684 whole entry, looked up): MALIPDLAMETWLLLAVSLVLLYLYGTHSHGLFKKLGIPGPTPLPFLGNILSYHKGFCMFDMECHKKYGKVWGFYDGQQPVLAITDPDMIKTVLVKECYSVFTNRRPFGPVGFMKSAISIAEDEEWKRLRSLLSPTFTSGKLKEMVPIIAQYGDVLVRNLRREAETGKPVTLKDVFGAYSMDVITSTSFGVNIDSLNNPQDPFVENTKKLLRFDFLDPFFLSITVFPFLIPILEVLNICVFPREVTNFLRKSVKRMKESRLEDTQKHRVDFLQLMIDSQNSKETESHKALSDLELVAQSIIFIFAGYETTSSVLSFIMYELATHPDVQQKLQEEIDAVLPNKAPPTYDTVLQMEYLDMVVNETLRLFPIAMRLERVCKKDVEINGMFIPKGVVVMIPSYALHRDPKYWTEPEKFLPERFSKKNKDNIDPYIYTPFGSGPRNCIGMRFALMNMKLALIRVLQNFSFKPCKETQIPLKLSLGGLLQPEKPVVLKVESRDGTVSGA

| SMILES | Potency |
| --- | --- |
| COc1ccc(C2C(=O)c3ccccc3C2=O)cc1 | inactive |
| O=c1ccc2ccccc2o1 | inactive |
| CCN1CCN(c2cc3c(cc2F)c(=O)c(C(=O)O)cn3C2CC2)CC1 | inactive |
| Nc1nc2ncc(CNc3ccc(C(=O)N[C@@H](CCC(=O)O)C(=O)O)cc3)nc2c(=O)[nH]1 | inactive |
| CC(CCc1ccccc1)NCC(O)c1ccc(O)c(C(N)=O)c1 (stereo not given) | inactive |
| CCN(CCCc1ccccc1)CCCc1ccccc1 | inactive |
| CCCCOc1cc(C(=O)NCCN(CC)CC)c2ccccc2n1 | inactive |
| CO/N=C1\CN(c2nc3c(cc2F)c(=O)c(C(=O)O)cn3C2CC2)CC1CN (stereo not given) | inactive |
| CN1CCN(C(c2ccccc2)c2ccccc2)CC1 | inactive |
| CCn1cc(C(=O)O)c(=O)c2cnc(N3CCCC3)nc21 | inactive |
| CCCn1c(=O)[nH]c(=O)c2[nH]cnc21 | inactive |
| Cc1c(C(N)=O)cc([N+](=O)[O-])cc1[N+](=O)[O-] | inactive |
| CC(C)(CO)[C@@H](O)C(=O)NCCCO | inactive |
| CC(=O)Nc1c(I)cc(I)c(C(=O)O)c1I | inactive |
| CC(O)C(=O)O (stereo not given) | inactive |
| O=C1CCC(c2ccc(-n3ccnc3)cc2)=NN1 | 1.58 µM (active) |
| CC(C)NC[C@@H](O)COc1cccc2ccccc12 | inactive |
| CCN(CC)C(=O)N1CCN(C)CC1 | inactive |
| Cc1c(N(C)CS(=O)(=O)O)c(=O)n(-c2ccccc2)n1C | inactive |
| Cc1cccc(C)c1NC(=O)CN1CCN(CCCC(c2ccc(F)cc2)c2ccc(F)cc2)CC1 | inactive |

| SMILES | Potency |
| --- | --- |
| CC(=O)O[C@]1(C(C)=O)CC[C@H]2[C@@H]3C[C@H](C)C4=CC(=O)CC[C@]4(C)[C@H]3CC[C@@]21C | 15.8 µM (active) |
| Nc1ccc(C(=O)O)cc1 | inactive |
| COc1cc(-c2ccc(=O)[nH]n2)ccc1OC(F)F | inactive |
| CCOC(=O)n1ccn(C)c1=S | inactive |
| CC(C)(C(=O)c1cccnc1)c1cccnc1 | 1.26 µM (active) |
| C[C@]12CC[C@@H]3c4ccc(O)cc4CC[C@H]3[C@@H]1CC[C@@H]2O | inactive |
| Cc1ccc(C(=O)C(C)CN2CCCCC2)cc1 (stereo not given) | inactive |
| CCCCCCCCCCCCCCCCOP(=O)([O-])OCC[N+](C)(C)C | inactive |
| Oc1c(I)cc(I)c2cccnc12 | inactive |
| C=C(CC)C(=O)c1ccc(OCC(=O)O)c(Cl)c1Cl | inactive |
| CCOc1ccc2nc3cc(N)ccc3c(N)c2c1 | inactive |
| C1CCc2nnnn2CC1 | inactive |
| Cc1ccnc(NS(=O)(=O)c2ccc(N)cc2)n1 | inactive |
| Oc1ccc(Cl)c2cccnc12 | inactive |
| CN1CCC(=C2c3ccccc3Sc3ccccc32)CC1 | inactive |
| COc1cc(OC)cc(OC)c1 | inactive |
| O=C(O)c1cc2cc(Cc3cccnc3)ccc2o1 | inactive |
| CC(=O)N(O)CCCCCNC(=O)CCC(=O)N(O)CCCCCNC(=O)CCC(=O)N(O)CCCCCN | inactive |
| CN(C)/N=N/c1nc[nH]c1C(N)=O | inactive |
| O=C(O)CCCCC(=O)O | inactive |
